beta cell repl = induces beta-cell replication in MIN6 cells. proliferation, % at 10 µM. MIN6 cells proliferation, ATPlite luminescence, 48 h; cells starved in 0.2% serum; 100% = growth in 10% serum. AID 2380. 330,000 tested, 0.29% active;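 active = compounds whose signal lies at least 3.5 SD above the mean of all wells on their plate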;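 note: 0% = DMSO-treated cells in low-serum medium and 100% = 10% serum control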
APOBEC3G inh = APOBEC3G (human) deaminase inhibition; inhibition, % at 20 µM; Q9HC16; 330,000 tested, 0.28% active; recombinant A3G, ssDNA deamination FAM/TAMRA fluorescence;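 active = inhibition of at least 40% at 20 µM, with no more than 30% in the related APOBEC3A deaminase screen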;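 note: plate controls were DMSO wells with A3G for no effect and wells lacking A3G enzyme for full effect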
Target sequence (Q9HC16 whole entry, looked up): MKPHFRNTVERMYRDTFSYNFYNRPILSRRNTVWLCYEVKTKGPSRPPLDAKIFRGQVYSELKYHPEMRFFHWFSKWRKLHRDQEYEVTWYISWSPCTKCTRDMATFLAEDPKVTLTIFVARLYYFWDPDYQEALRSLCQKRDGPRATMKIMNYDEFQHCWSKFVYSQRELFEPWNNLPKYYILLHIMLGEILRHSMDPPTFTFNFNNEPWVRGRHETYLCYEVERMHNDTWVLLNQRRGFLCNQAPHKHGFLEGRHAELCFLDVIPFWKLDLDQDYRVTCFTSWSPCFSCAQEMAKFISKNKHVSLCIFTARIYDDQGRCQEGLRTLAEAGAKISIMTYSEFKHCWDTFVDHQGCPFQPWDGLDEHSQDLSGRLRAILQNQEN
A1 inh = inhibitors of the anti-apoptotic protein A1, read as caspase activation | caspase activation, % (concentration not given with the values) | MEF A1-2A-BIM cells, Caspase-Glo 3/7 luminescence, 3 h; percent of clofoctol response, vehicle zero | 330,000 tested, 0.066% active;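 active = over half of replicate activation scores above 10%, or exactly half above 10 with the replicate mean above 10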
APOBEC3A inh = blocks human APOBEC3A ssDNA deamination; inhibition, % at 20 µM; P31941; recombinant A3A, FAM/TAMRA ssDNA deamination fluorescence; 330,000 tested, 0.41% active;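 active = at least 40% inhibition at 20 µM here, with at most 30% in a related deaminase screen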;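 note: plate controls were A3A with DMSO for no effect and wells lacking A3A enzyme for full effect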
Target sequence (P31941 whole entry, looked up): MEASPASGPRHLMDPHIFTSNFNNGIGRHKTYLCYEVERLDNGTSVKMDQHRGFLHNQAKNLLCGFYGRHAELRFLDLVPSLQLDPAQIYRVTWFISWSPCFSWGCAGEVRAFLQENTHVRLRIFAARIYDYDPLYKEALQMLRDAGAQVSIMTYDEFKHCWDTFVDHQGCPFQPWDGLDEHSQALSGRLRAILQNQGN
APOBEC3A confirm = APOBEC3A (human) deaminase inhibition, confirmed; shares compounds with APOBEC3A inh; recombinant A3A, ssDNA deaminase UDG fluorescence assay; inhibition, % at 20 µM; 1,400 tested, 63% active; AID 493151;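 active = inhibition reaching a set limit, 80% of the first screen's cutoff, at 20 µM in any replicate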;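 note: plate controls were DMSO wells with A3A for no effect and wells lacking A3A enzyme for full effect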
UDG A3A counter = UDG inhibition in APOBEC3A counter-screen; shares compounds with APOBEC3A inh; UDG counterscreen, FAM/TAMRA uracil oligo fluorescence; inhibition, % at 20 µM; 1,000 tested, under 10 active; AID 504714; call rule not given here
* hit, by the source's call. An excerpt weighted towards active compounds, which were near 1.1% of everything screened.

COc1ccc(NC(=O)c2cc3ccccc3o2)cc1OC was read as beta cell repl -2, APOBEC3G inh -10, A1 inh -2 and APOBEC3A inh -2.
`CCc1cc(C(=O)N2CCCC(C(=O)c3ccc(C(F)(F)F)cc3)C2)n(C)n1` (stereo not drawn) gave beta cell repl -3, APOBEC3G inh -6 and APOBEC3A inh -3.
`COC(=O)c1sccc1Oc1c(Cl)cccc1[N+](=O)[O-]` gave beta cell repl -3, APOBEC3G inh -6, A1 inh 3 and APOBEC3A inh -3.
For Cc1c(NC(=O)c2cc(-n3cnnc3)ccc2Cl)cccc1-c1nc2ccccc2o1 the results were beta cell repl -2, APOBEC3G inh 25, A1 inh 1, APOBEC3A inh 46*, APOBEC3A confirm 64* and UDG A3A counter -2.
`COCc1ccc(C(=O)Nc2ccccc2C(=O)NCc2cccnc2)cc1` gave beta cell repl 0, APOBEC3G inh -11, A1 inh 1 and APOBEC3A inh -2.
For O=C(COC(=O)c1nc(Cl)c(Cl)c(Cl)c1Cl)c1ccc[nH]1 the results were beta cell repl -8, APOBEC3G inh 13, A1 inh 0, APOBEC3A inh 45* and APOBEC3A confirm 4.
`COc1ccc(N2CCN(C(=O)COc3ccc4ccccc4c3)CC2)cc1` gave beta cell repl -2, APOBEC3G inh -2, A1 inh 0, APOBEC3A inh 46*, APOBEC3A confirm 2 and UDG A3A counter -2.
Screening COC(=O)C(C)Sc1ncnc2c1nnn2-c1ccc(F)cc1 (stereo not drawn) returned beta cell repl 0, APOBEC3G inh -4, A1 inh 0 and APOBEC3A inh -3.
For C#CCOc1ccc(C2C3=C(CCCC3=O)N(CC(=O)O)C3=C2C(=O)CCC3)cc1Br the results were beta cell repl -4, APOBEC3G inh 2, A1 inh 3 and APOBEC3A inh 4.
For Cc1ccc(C(OCC(C)(C)C[N+](C)(C)C)c2ccccc2)cc1 (stereo not drawn) the results were beta cell repl -3, APOBEC3G inh 26, A1 inh 0, APOBEC3A inh 65*, APOBEC3A confirm 76* and UDG A3A counter -1.
For CCN1C(=NCCOC)N[C@@H](c2cccc(C(F)(F)F)c2)C(C(=O)OC)=C1C the results were beta cell repl -4, APOBEC3G inh 14, A1 inh 2, APOBEC3A inh 45*, APOBEC3A confirm 80* and UDG A3A counter -2.
`COc1ccc(NC(=O)c2ccc(OCC3CCCO3)cc2)cc1OC` (stereo not drawn) gave beta cell repl -6, APOBEC3G inh 16, A1 inh -1, APOBEC3A inh 50*, APOBEC3A confirm 36* and UDG A3A counter 0.
Cn1c(N)c(C(=O)COC(=O)COc2ccc(C#N)cc2)c(=O)n(C)c1=O was read as beta cell repl -4, APOBEC3G inh -8, A1 inh -1, APOBEC3A inh 92*, APOBEC3A confirm 3 and UDG A3A counter 5.
`CCOc1ccccc1NC(=O)NC1(C(=O)NCc2cccnc2)CCCCC1` gave beta cell repl 0, APOBEC3G inh -3, A1 inh 1 and APOBEC3A inh 0.
`O=C1/C(=C/c2ccco2)SC(=S)N1C1CCS(=O)(=O)C1` (stereo not drawn) gave beta cell repl -2, APOBEC3G inh 18, A1 inh 2, APOBEC3A inh 47* and APOBEC3A confirm 52*.
For Oc1ccc2ccccc2c1CNc1ccccn1 the results were beta cell repl -4, APOBEC3G inh -10, A1 inh 1 and APOBEC3A inh -1.
For COc1ccc(OC)c(NC(=O)CSc2sc3c(O)cc(=O)[nH]c3c2C#N)c1 the results were beta cell repl 0, APOBEC3G inh -1, A1 inh 0 and APOBEC3A inh 21.
Screening CC(C)COc1cccc(C(=O)Nc2ccc(N3CCOCC3)cc2N2CCOCC2)c1 returned beta cell repl 3, APOBEC3G inh -8, A1 inh 0 and APOBEC3A inh -2.
Screening CCN(CC(=O)Nc1ccc(NC(C)=O)cc1)C(=O)/C=C/c1cn(-c2ccccc2)nc1-c1cccs1 returned beta cell repl 1, APOBEC3G inh 4, A1 inh 1, APOBEC3A inh 45* and APOBEC3A confirm 16.
For COc1ccccc1C(=O)NC(=O)COC(=O)c1ccc(Cl)nc1 the results were beta cell repl 5, APOBEC3G inh -8, A1 inh 1 and APOBEC3A inh 1.
For COc1cc(CO)cc(Br)c1OCC(=O)Nc1cccc2ccccc12 the results were beta cell repl -1, APOBEC3G inh 3, A1 inh 0 and APOBEC3A inh 5.
CN1CCN(S(=O)(=O)c2cccc(C(=O)N(C)CC(=O)Nc3ccc(F)c(F)c3F)c2)CC1 was read as beta cell repl 1, APOBEC3G inh 22, A1 inh 1, APOBEC3A inh 57*, APOBEC3A confirm 66* and UDG A3A counter -2.
`Cc1ccc(NC(=O)CN2C(=O)N/C(=C\c3cccn3-c3cccc(C(=O)O)c3)C2=O)cc1` gave beta cell repl 1, APOBEC3G inh 56 and APOBEC3A inh 95.
`C[C@H](CO)N1C[C@H](C)[C@@H](CN(C)Cc2ccncc2)Oc2c(NS(=O)(=O)c3cccs3)cccc2C1=O` gave beta cell repl 2, APOBEC3G inh -11, A1 inh 0 and APOBEC3A inh -3.
Screening CN(C)S(=O)(=O)c1cccc(COC(=O)CNC(=O)c2ccc(Br)o2)c1 returned beta cell repl 0, APOBEC3G inh 1 and APOBEC3A inh -1.
For Cc1ccoc1C(=O)NCCNC(=O)c1occc1C the results were beta cell repl -1, APOBEC3G inh -1, A1 inh -1 and APOBEC3A inh 1.
For COc1ccc2c(C=O)c[nH]c2c1 the results were beta cell repl 0, APOBEC3G inh 2, A1 inh 1 and APOBEC3A inh 0.
`COc1ccc(/C=C2\C(=O)NCC(=O)N2Cc2ccccc2)cc1` gave beta cell repl -2, APOBEC3G inh -4, A1 inh 0 and APOBEC3A inh -2.
For O=C1/C(=C/c2ccco2)SC(=S)N1CC1CCCO1 (stereo not drawn) the results were beta cell repl -2, APOBEC3G inh 19, A1 inh 0, APOBEC3A inh 56*, APOBEC3A confirm 26* and UDG A3A counter 3.
Oc1ccc(C[C@H]2CNCCN2CC2(c3ccccc3)CC2)cc1 was read as beta cell repl -2, APOBEC3G inh -3, A1 inh 1 and APOBEC3A inh -1.
